Hits are enriched below; roughly 6.9% of the tested compounds scored in any of these assays.
MCF10A rereplic: inducers of DNA re-replication in MCF 10A breast cells; AID 624296; MCF 10A DNA re-replication, Hoechst nuclear intensity, 48 h; Potency, µM (top dose mostly 46.1 µM), hits mostly activators; 350,000 compounds, 2.9% hits; also: nearly all actives have a fitted effect of over 50% in size
KB-3-1 cytotox: kills parental KB-3-1 adenocarcinoma cells; 400,000 compounds, 1.4% hits; KB-3-1 viability, CellTiter-Glo ATP luminescence, 72 h; AID 1347075; Potency, µM (doses to about 46.1 µM), actives largely listed as cytotoxic; also: nearly all actives have a fitted effect of over 60% in size
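Parental KB-3-1 viability, qHTS format: 72 h compound exposure, 37 °C; CellTiter-Glo; media-only wells and DMSO plates as controls; concentration-effect fits on corrected data.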
Giardia kill: Giardia lamblia killing; Giardia lamblia trophozoite viability; activity change, % at 7.66 µM, hits read low; 340,000 compounds, 0.15% hits; AID 540267; in the data active = activity change below about -80%; inconclusive = between about -30% and that limit;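 also: parasites exposed to compound for two days anaerobically before the ATP read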
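Luminescent ATP signal served as the viability read-out, measured 15-30 min after adding ATP detection reagent to trophozoites that had been incubated with compounds for 48 hrs at 37 deg C anaerobically at 100 cells/well.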
KB-V1 MDR tox: KB-V1 MDR subline cytotoxicity; AID 1347076; KB-V1 MDR cells viability, CellTiter-Glo, 72 h; Potency, µM (top dose mostly 46.1 µM), most hits filed as cytotoxic; 400,000 compounds, 3.4% hits; also: nearly all actives have a fitted effect of over 60% in size
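KB-V1 cells (P-gp-expressing MDR subline of KB-3-1) in phenol-red-free DMEM with 10% FBS were exposed to library compounds over a concentration series for 72 h at 37 degrees C. Viability read by CellTiter-Glo luminescence; concentration-effect curves fitted after normalization.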
ASM inhibitor: inhibitors of human secretory acid sphingomyelinase; Potency, µM (titrated, usually from 57.5 µM), hits mostly inhibitors; AID 504937; 340,000 compounds, 0.006% hits; placental ASM, HMU-PC fluorogenic substrate, 60 min; P17405
Target sequence (P17405 47-631 limits assumed): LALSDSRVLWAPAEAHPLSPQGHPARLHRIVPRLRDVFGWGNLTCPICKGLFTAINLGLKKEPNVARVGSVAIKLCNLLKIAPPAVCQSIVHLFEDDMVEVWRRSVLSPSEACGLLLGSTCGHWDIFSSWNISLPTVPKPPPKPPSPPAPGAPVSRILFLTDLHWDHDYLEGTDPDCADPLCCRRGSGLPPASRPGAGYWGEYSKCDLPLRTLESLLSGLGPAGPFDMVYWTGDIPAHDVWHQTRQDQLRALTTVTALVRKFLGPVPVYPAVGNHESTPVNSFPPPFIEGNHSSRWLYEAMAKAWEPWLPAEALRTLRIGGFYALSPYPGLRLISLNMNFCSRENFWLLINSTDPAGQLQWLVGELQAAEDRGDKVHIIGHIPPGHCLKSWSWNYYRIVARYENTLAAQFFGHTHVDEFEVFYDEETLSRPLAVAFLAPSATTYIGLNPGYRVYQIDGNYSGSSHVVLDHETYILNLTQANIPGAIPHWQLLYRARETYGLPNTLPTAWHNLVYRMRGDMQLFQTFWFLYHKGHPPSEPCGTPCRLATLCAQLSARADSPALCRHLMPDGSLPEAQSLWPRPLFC
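HMU-PC0 cleavage (9 uM final) by human placental ASM, 60 min at 37 °C following 10 min compound exposure at RT; stopped at pH 10, fluorescence Ex 386/Em 447 nm.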
SW480 rereplic: DNA re-replication induction in SW480 cells. SW480 DNA re-replication, Hoechst DNA content imaging, 48 h. Potency, µM (doses to about 46.1 µM), usual class: activators. 340,000 compounds, 1.8% hits. AID 624297; also: nearly all actives have a fitted effect of over 55% in size
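Quantitative HTS format with DMSO vehicle controls; 48 hr drug incubation at 37 C, then 40 min Hoechst staining and scanning imager measurement at 405 nm excitation.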
A number is an active result; n = inactive; u = inconclusive; x = not tested or not shown. Unless noted, calls follow the shape of the dose curve; as a rule, active = well fitted curve in the direction sought with a large enough effect; inconclusive = small, poorly fitted or top-dose-only effect, or another doubt; inactive = no such curve, though single readings can be large; an effect the other way counts as inactive or inconclusive.

SMILES	MCF10A rereplic	KB-3-1 cytotox	Giardia kill	KB-V1 MDR tox	ASM inhibitor	SW480 rereplic
Cc1cc(C)c(Cn2c(=O)n(CCC(=O)NCc3ccc4c(c3)OCO4)c(=O)c3ccccc32)c(C)c1	x	n	x	u	x	x
COc1ccc(CN(CC(=O)NC2CCCC2)C(=O)CN2C(=O)COc3ccccc32)cc1	n	n	n	n	n	n
COc1cc(NC(=O)CCS(=O)(=O)c2ccc3c(c2)CC(=O)N3C)cc(OC)c1OC	x	n	x	n	x	x
Cc1c(C(=O)Nc2ccccc2N2CCN(C)CC2)oc2ccc(F)cc12	u	16µM	n	u	n	u
Fc1ccc(Sc2nc(-c3ccccc3)nnc2C(F)(F)F)cc1	3.7µM	16µM	n	n	n	u
O=C(Nc1ccc2c(c1)CCCN2C(=O)c1cccs1)c1ccccc1Cl	x	n	x	n	x	x
COc1ccc(OC)c(NC(=O)Cn2cc(C(=O)c3ccc(Cl)cc3)c(=O)c3cc(OC)ccc32)c1	x	n	x	n	x	x
CCN1CCN(C(=O)C2CCN(Cc3cc(Cl)ccc3O)CC2)CC1	12µM	n	n	n	n	n
CN1CCN(CCCNc2nc3ccccc3c3nc(-c4ccccc4)nn23)CC1	u	n	n	n	n	u
Cc1ccc2c(c1)ncc[n+]2CC(=O)c1ccc(Cl)cc1Cl	x	n	x	n	x	x
Cc1sc2ncnc(N=Nc3c(O)[nH]c4ccccc34)c2c1C	u	n	n	u	n	n
Oc1c(Br)cc(Br)c2cccnc12	u	n	n	u	n	u
Cc1ccc(CNc2ccc(-c3nc(-c4ccccn4)no3)cc2[N+](=O)[O-])cc1	x	n	x	u	x	x
COc1cccc(N2[C@@H](CC(C)=O)c3ccc(/C=C/C(C)=O)cc3S2(=O)=O)c1	21µM	u	n	u	n	n
Cc1cc(F)ccc1NC(=O)C1CCN(C(=O)c2cnn(-c3ccccc3)c2-n2cccc2)CC1	x	n	x	n	x	x
O=C(CNCc1ccccc1)Nc1ccc(Cl)cc1	18µM	10µM	n	u	n	u
O=C(Cc1ccccc1F)Nc1nc(-c2ccc(F)c(F)c2)cs1	16µM	u	n	u	n	u
Cc1[nH]nc(N=CC2=C(O)CC(c3ccco3)CC2=O)c1-c1ccc(Cl)cc1 (centres undefined)	n	n	n	16µM	n	n
COc1ccc2[nH]c3c(c2c1)CCNC3C1CC=C(C)CC1 (centres undefined)	0.581µM	20.6µM	n	u	n	u
NNc1cc2c(nn1)CCN(C(=O)c1ccccc1)C2	x	18µM	x	n	x	x
CCOc1ccc(NC(=O)c2c(NC(=O)CNCCN3CCOCC3)sc3c2CCC3)cc1	n	n	n	n	n	7.3µM
CN1CC(c2ccc(Cl)c(Cl)c2)[C@@]2(COc3ccccc3C2=O)[C@@]12C(=O)Nc1ccccc12 (some centres undefined)	16.4µM	u	n	9.2µM	n	u
Cc1ccc(CN2CCSc3ccc(C(=O)N4CCN(c5ncccn5)CC4)cc32)cc1	u	21µM	n	21µM	n	u
COc1ccc(C2C(=O)N(C3CCCCC3)CC(=O)N2Cc2ccco2)cc1 (centres undefined)	n	n	n	n	n	n
Cc1cc(C)c(NC(=O)C(=O)NCCc2csc(-c3ccc(F)cc3)n2)c(C)c1	x	n	x	n	x	x
SMILES	MCF10A rereplic	KB-3-1 cytotox	Giardia kill	KB-V1 MDR tox	ASM inhibitor	SW480 rereplic
CC(C)c1nc(N2CCN(C(=O)c3ccccc3)CC2)c(C#N)c2c1COC(C)(C)C2	u	u	n	u	n	n
COc1cccc(C2C=C(c3ccc(Br)s3)Nc3ncnn32)c1OC (centres undefined)	n	u	n	5.2µM	n	n
COc1cccc(N2CCN(C(=O)c3cc4c(s3)-c3c(C)cccc3OC4)CC2)c1	x	n	x	n	x	x
CC1Cc2ccccc2N1S(=O)(=O)c1nnc(NC(=O)c2ccccc2Br)s1 (centres undefined)	x	n	x	n	x	x
Cc1c2n(c3ccccc13)CC/C2=N\O	n	u	n	5.2µM	n	n
CCN(CC)CCCNC(=O)CCCn1c(=O)[nH]c2ccc(Br)cc2c1=O	x	n	x	u	x	x
COc1ccccc1-c1noc(-c2ccc(NCc3ccco3)c([N+](=O)[O-])c2)n1	x	n	x	n	x	x
Nc1c(C(=O)c2ccccc2)oc2ccccc12	13µM	n	n	n	n	u
Cc1cc(NC(=O)NC(=O)c2ccccc2NC(=O)CN)ccc1Oc1ncc(Br)cn1	u	1.16µM	n	u	n	2.91µM
CCc1ccc2nc3n[nH]c(N)c3cc2c1	n	u	n	12µM	n	n
CC(OC(=O)/C(C#N)=C/c1ccc(N(C)C)cc1)C(=O)N(C)c1ccccc1 (centres undefined)	u	n	n	18µM	n	n
Cc1cccc(NC(=O)c2ccc(NCC3CCCO3)c([N+](=O)[O-])c2)c1 (centres undefined)	n	n	n	4.1µM	n	n
O=C(CC1C(=O)OCCN1Cc1ccccc1)Nc1cccc(Cl)c1 (centres undefined)	x	n	x	n	x	x
c1ccc2c(c1)oc1c(N3CCOCC3)ncnc12	n	n	n	n	n	n
O=C(CCCN1C(=O)/C(=C/c2ccccc2Cl)SC1=S)N1CCOCC1	u	u	n	n	n	u
COc1ccc(C(=O)c2no[n+]([O-])c2C(=O)c2ccc(OC)cc2)cc1	9.2µM	u	n	u	n	u
COc1ccc(C(=O)CCS(=O)(=O)c2ccc(C)cc2)cc1OC	u	n	n	n	n	5.2µM
CCOc1ccccc1Oc1c(C)oc2cc(OC(=O)N3CCOCC3)ccc2c1=O	n	n	n	23.1µM	n	n
COc1ccc(Br)cc1CNCc1c(C(=O)O)c(C)n(Cc2ccccc2C)c1C	x	n	x	u	x	x
CC(C)Cc1ccc(C(C)/C=C2/CCC(CN3CCCCC3)C2=O)cc1 (centres undefined)	15µM	u	n	u	n	u
CCCCCCN1C=C/C(=C\C=C(C#N)C#N)c2ccccc21	n	16µM	n	u	n	n
O=C(CSc1nc2ccccc2n1CC(=O)Nc1ccc(F)cc1F)Nc1ccc(F)cc1	x	n	x	n	x	x
Clc1ccc(/C=C\c2nccc3c2[nH]c2ccccc23)cc1	2.59µM	n	n	u	n	9.2µM
CCCCCn1c(=O)c(C(=O)c2ccccc2)nc2ccccc21	n	u	n	12µM	n	n
COc1cc(-c2cc(OC)c(O)c(OC)c2)cc(OC)c1O	u	u	n	u	n	23µM

Screening results as filed in PubChem.
